Results: PubChem BioAssay (NCI)
This is part of a sample that, as a whole, favours compounds with a hit. Of some 79,000 tested, about 15% had one in any assay. Calls of active or inactive are those of the source. Rule as the data show it: active = growth inhibition above about 70%; inactive = the rest.

How the values were obtained:
[1] = NCI Yeast Anticancer Drug Screen. Data for the rad50 strain (AID 155);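 also: 0% = growth of vehicle-only cultures of the same strain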; conditions: S. cerevisiae rad50 strain growth inhibition; at 50.0 µM; active compounds read high
Summary of the method: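 Compounds were tested on a yeast strain with an engineered DNA damage repair alteration; the reported value is growth inhibition normalised to vehicle treatment.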

[2] = NCI Yeast Anticancer Drug Screen. Data for the mec2-1 strain (AID 157); conditions: S. cerevisiae mec2-1 strain, at 50.0 µM, active compounds read high
Summary of the method: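 Strain: mec2-1 (DNA repair/cell cycle alteration). Compound exposure, then growth measured; inhibition expressed relative to vehicle.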

[3] = NCI Yeast Anticancer Drug Screen. Data for the sgs1 mgt1 strain (AID 161);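 also: 0% = growth of cultures given vehicle only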; conditions: S. cerevisiae sgs1 mgt1 strain, at 50.0 µM, active compounds read high
Summary of the method: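 Read-out: growth inhibition vs vehicle controls. Cells: mutant yeast strain deficient in DNA damage repair.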

[4] = NCI Yeast Anticancer Drug Screen. Data for the cln2 rad14 strain (AID 165);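 also: 0% = growth equal to vehicle treated cultures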; conditions: S. cerevisiae cln2 rad14 strain, at 50.0 µM, active compounds read high
Summary of the method: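 Compounds are applied to the cln2 rad14 yeast strain, and growth is then compared with that of vehicle-treated cultures to give inhibition.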

[5] = NCI Yeast Anticancer Drug Screen. Data for the bub3 strain (AID 167); conditions: S. cerevisiae bub3 mutant strain, at 50.0 µM, active compounds read high
Summary of the method: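 Growth of a checkpoint-deficient yeast mutant is measured after compound exposure. Values represent inhibition relative to vehicle.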

[6] = NCI Yeast Anticancer Drug Screen. Data for the mlh1 rad18 strain (AID 175); conditions: S. cerevisiae mlh1 rad18 strain growth inhibition; at 50.0 µM; active compounds read high
Summary of the method: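 Read-out is yeast growth inhibition, calculated against vehicle-only controls. The compound was applied to a strain engineered with DNA damage repair alterations.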

Measured: growth inhibition

Oc1ccc(OCc2ccccc2)cc1CN1CCOCC1
inactive: [1] 17.2% | [2] 7.85% | [3] 27.3% | [4] 7.15% | [5] 22.9% | [6] 34.5%

COc1c(C)c(OC)c(C(=O)CC(C)C)c(OC)c1C
inactive: [1] 0.4% | [2] 5.05% | [3] 35.2% | [4] 20.4% | [5] 19.7% | [6] -29.6%

O=C1N=C(C=c2ccc(=Cc3[nH]c(=O)[nH]c3O)cc2)C(=O)N1
inactive: [1] -5.95% | [2] -11.4% | [3] -14.9% | [4] 13.9% | [5] 8.35% | [6] 5.7%

O=C(Nc1ccc2c(c1)Cc1ccccc1-2)C(Cl)Cl
inactive: [1] 20.4% | [2] 1.95% | [3] 10.6% | [4] -7.85% | [5] 42.5% | [6] 14%

CCOC(=O)C1CCC(=O)N1Cc1c[nH]c2ccccc12 (stereo unspecified)
inactive: [1] 3.2% | [2] -12.7% | [3] -5.1% | [4] 1% | [5] 21.4% | [6] -14.7%

O=c1[nH]c2ccccc2c(N=Cc2ccccc2)c1-c1ccccc1
inactive: [1] -6.95% | [2] -20.6% | [3] -4.6% | [4] -26.8% | [5] -12.1% | [6] -0.4%

FC(F)(F)C(F)(F)C(F)(F)c1nnnn1-c1ccccc1
inactive: [1] 10.8% | [2] -0.8% | [3] -17.1% | [4] 3.3% | [5] -13.3% | [6] -17.1%

CCCCOC(=O)C(=O)/C(=C\n1c(=S)[nH]c2cc(C)ccc21)C(=O)C=C(C)C
inactive: [1] -15.6% | [2] -22% | [3] 3.05% | [4] -22.4% | [5] -10.7% | [6] -28.1%

C1=C2/CC[C@H](Sc3ccccc3)[C@H]2C2(CCCCC/1)OCCO2
inactive: [1] 13.8% | [2] -19% | [3] -6.45% | [4] -1.05% | [5] 13.2% | [6] -4.05%

CC(=O)NC(Cc1c[nH]c2ccccc12)C(=O)Oc1ccc([N+](=O)[O-])cc1 (stereo unspecified)
inactive: [1] -9.2% | [2] 23.1% | [3] 24.6% | [4] 13.1% | [5] 9.3% | [6] 17.6%

O=C(O)c1ccc(O)c(Cl)c1
inactive: [1] 14.2% | [2] 5.8% | [3] -7.85% | [4] -22.2% | [5] 9.25% | [6] 25.4%

CCOc1ccccc1C(=O)N(CC)CC
inactive: [1] -8.55% | [2] -3.2% | [3] -4.6% | [4] -5.85% | [5] -9.8% | [6] -5.65%

c1ccc(C2=NN(c3ccccc3)C3C4CCC(C4)C23)cc1 (stereo unspecified)
inactive: [1] -5.6% | [2] 8.15% | [3] -6.2% | [4] -49% | [5] 13.8% | [6] 12.1%

CC1NC(C)SC(C)S1 (stereo unspecified)
inactive: [1] -9.15% | [2] -23.6% | [3] 0.15% | [4] -16.1% | [5] -0.7% | [6] 36.8%

NC1=NCC(c2ccccn2)C1c1ccc(F)cc1 (stereo unspecified)
inactive: [1] -11.9% | [2] -34.9% | [3] 1.1% | [4] 7.75% | [5] -18.7% | [6] -14%

CCOC(=O)c1c(/N=C/c2ccc3c(c2)OCO3)sc2c1CCCC2
inactive: [1] 7.7% | [2] -23.3% | [3] 17.8% | [4] 11.8% | [5] 11.3% | [6] 3.2%

CC(C)C(=O)Nc1ccc([N+](=O)[O-])cc1
inactive: [1] 26.1% | [2] 4.2% | [3] 10.8% | [4] 9.4% | [5] -36% | [6] -17.3%

CSC(=S)Nc1nc2ccc(C)cc2s1
inactive: [1] 21.4% | [2] 0.4% | [3] -2.95% | [4] -15% | [5] 11.3% | [6] -14.8%

CC1(C)OC2C(COCc3ccccc3)=CC(n3ccc(=O)[nH]c3=O)C2O1 (stereo unspecified)
inactive: [1] -8.3% | [2] -16.8% | [3] 1.7% | [4] -0.7% | [5] 10.1% | [6] 14.3%

O=C(Nc1ccc(Cl)cc1)Nc1ccc(Cl)nn1
inactive: [1] -29.2% | [2] 7.85% | [3] -10.1% | [4] -39.8% | [5] -6.8% | [6] -1.85%

CCOCCOC(=O)c1ccc(C(N)=NC)cc1
inactive: [1] 12.6% | [2] -1.2% | [3] 5.2% | [4] -8.15% | [5] 6.05% | [6] 5.8%

COC(=O)CC(C(C(=O)OC)C(=O)OC)N1C(=O)OCC1c1ccccc1 (stereo unspecified)
inactive: [1] -16.6% | [2] -0.45% | [3] -29.1% | [4] -12.3% | [5] -17.9% | [6] -15.9%

CC1CCC(OC(=O)CC#N)CC1 (stereo unspecified)
inactive: [1] -2.15% | [2] -7.2% | [3] -2.3% | [4] 3.45% | [5] 2.35% | [6] -6.15%

O=C(CCC(O)c1ccccc1)c1ccccc1 (stereo unspecified)
inactive: [1] -13.6% | [2] -12.3% | [3] -9.3% | [4] -10.9% | [5] 0% | [6] 2.35%

CCCC(=O)OCC1OC(n2ccc(N)nc2=O)C(OC(=O)CCC)C1OC(=O)CCC (stereo unspecified)
inactive: [1] 18.6% | [2] -22.4% | [3] 36.3% | [4] 17.8% | [5] 10.6% | [6] 8.2%

c1ccc2cc3c(NC4=NCCO4)cccc3cc2c1
inactive: [1] -2.8% | [2] 5.9% | [3] -2.7% | [4] 22.4% | [5] 33.1% | [6] 16.2%

CC(=O)C1(C)CCC2C3CCC4=CC(=O)CCC4=C3CCC21C (stereo unspecified)
inactive: [1] 32.1% | [2] 1.3% | [3] 50.9% | [4] 9.9% | [5] 34% | [6] 23.6%

Nc1nc(C=O)c(CCc2ccccc2)c(=O)[nH]1
inactive: [1] 6.8% | [2] 8.95% | [3] -7.8% | [4] -28.7% | [5] -11% | [6] -12.4%

CCOC(N)=C(C#N)C#N
inactive: [1] 12.6% | [2] 15.1% | [3] 3.45% | [4] 21.4% | [5] 23.1% | [6] 11.8%

CC(=O)OC12c3ccccc3C(c3ccccc31)C1C(=O)N(c3ccccn3)C(=O)C12 (stereo unspecified)
inactive: [1] -23.6% | [2] -7.4% | [3] 5.9% | [4] 3.35% | [5] 9.9% | [6] 5.6%

Cc1n[nH]c(=S)[nH]c1=S
inactive: [1] -14.3% | [2] -5.1% | [3] 9.4% | [4] -42.1% | [5] -23.2% | [6] 14.4%

CNc1nc(C(F)(F)F)nc2[nH]ncc12
inactive: [1] 5.15% | [2] 17.9% | [3] -7.65% | [4] -16.9% | [5] -20.6% | [6] -20.9%

CCCC(=O)OC1CCCC1
inactive: [1] 27.9% | [2] 27.8% | [3] 20.4% | [4] 24.1% | [5] 21.8% | [6] 28.7%

O=C(CC1Sc2ccccc2NC1=O)NNc1c(Cl)cc(Cl)cc1Cl (stereo unspecified)
inactive: [1] 6.45% | [2] 0.9% | [3] 4% | [4] 17.3% | [5] 0.55% | [6] 33%

CC(C)CC(O)(CC(C)C)C(CCC(=O)Nc1ccccc1)C(=O)Nc1ccccc1 (stereo unspecified)
inactive: [1] 26.1% | [2] 11.9% | [3] 1.9% | [4] -52.1% | [5] -8.5% | [6] 7.6%

CC(C)=CCc1c(O)ccc(C(=O)C2C(c3c(O)cc(-c4cc5ccc(O)cc5o4)cc3O)C=C(C)CC2c2ccc(O)cc2O)c1O (stereo unspecified)
active: [1] 87% | [2] 90.7% | [3] 90% | [4] 89.4% | [5] 88.2% | [6] 87.9%

Oc1ccc(Br)cc1/C=N\NC(=S)Nc1ccc2cn[nH]c2c1
inactive: [1] 47.1% | [2] 23.9% | [3] 47.8% | [4] 24.9% | [5] 2.1% | [6] 40.4%

CCSc1cccc(C(=O)O)c1
inactive: [1] -23.1% | [2] -2.9% | [3] -3.4% | [4] -27.8% | [5] -22.9% | [6] -7.8%

COC(=O)CCC(CCC(=O)O)([N+](=O)[O-])[N+](=O)[O-]
inactive: [1] 2.05% | [2] -5.65% | [3] -6.3% | [4] -36.4% | [5] -12.1% | [6] -11.8%

COc1cccc(NCC(=O)Nn2c(-c3ccccc3)nc3ccccc3c2=O)c1
inactive: [1] -37.5% | [2] -40.8% | [3] -27.2% | [4] -3.05% | [5] 5% | [6] -23%

Cc1ccc(N2CCCCN(c3ccc(C)cc3)/C(c3ccccc3)=C\2c2ccccc2)cc1
inactive: [1] -8.55% | [2] -7.3% | [3] -7% | [4] -8.2% | [5] -1.35% | [6] -29.9%
